According to PubChem BioAssay (EPA / NIEHS):
The source made the active and inactive calls. Rule for the calls: active = hit-call score of the fitted dose curve at least 0.9, where 1 is the maximum; inactive = score below 0.9.

Key:
Conditions in all cases: mRNA level, 48 h; actives raise or lower the signal
[1] = read-out: Cyclin Dependent Kinase Inhibitor 1A (CDKN1A), CDKN1A (gene 1026); assay: LTEA_HepaRG_CDKN1A: Life Technologies and Expression Analysis (LTEA) Assay for Cyclin Dependent Kinase Inhibitor 1A (CDKN1A) using HepaRG (AID 2283450)
In short: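 Differentiated HepaRG cells in serum-free induction medium, exposed 48 h in duplicate to eight half-log concentrations up to 100 uM in 0.5% DMSO. mRNA measured by TaqMan qRT-PCR, normalized to ACTB, GAPDH, POLR2A; bidirectional fit versus DMSO.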

[2] = read-out: Cyclin D1 (CCND1), CCND1 (gene 595); assay: LTEA_HepaRG_CCND1: Life Technologies and Expression Analysis (LTEA) Assay for Cyclin D1 (CCND1) using HepaRG (AID 2283451)
In short: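 Differentiated HepaRG cells exposed 48 h in serum-free induction medium to eight half-log concentrations from 100 uM top, 0.5% DMSO, duplicates. CCND1 mRNA measured by Fluidigm TaqMan qRT-PCR, normalised to ACTB, GAPDH, POLR2A; bidirectional fit.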

[3] = read-out: catalase (CAT), CAT (gene 847); assay: LTEA_HepaRG_CAT: Life Technologies and Expression Analysis (LTEA) Assay for catalase (CAT) using HepaRG (AID 2283452)
In short: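 Expression of CAT was quantified by TaqMan qRT-PCR with ACTB/GAPDH/POLR2A normalization after 48 h chemical exposure of HepaRG. Eight-point half-log series, top 100 uM, in 0.5% DMSO; gain or loss fitted against vehicle.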

[4] = read-out: flavin-containing dimethylaniline monooxygenases 3 (FMO3), FMO3 (gene 2328); assay: LTEA_HepaRG_FMO3: Life Technologies and Expression Analysis (LTEA) Assay for flavin-containing dimethylaniline monooxygenases 3 (FMO3) using HepaRG (AID 2283453)
In short: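 HepaRG, 48 h exposure, 8-pt half-log series from 100 uM, 0.5% DMSO vehicle, duplicates; FMO3 transcript by Fluidigm TaqMan qRT-PCR, housekeeping-normalized; gain/loss fit vs DMSO.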

[5] = read-out: Cytochrome P450 (CYP1A1), CYP1A1 (gene 1543); assay: LTEA_HepaRG_CYP1A1: Life Technologies and Expression Analysis (LTEA) Assay for Cytochrome P450 (CYP1A1) using HepaRG (AID 2283454)
In short: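 Differentiated human HepaRG cells, after 48 h plating, exposed in duplicate for 48 h in serum-free induction medium to 8 half-log concentrations up to 100 uM in 0.5% DMSO. CYP1A1 mRNA by qRT-PCR, normalized to ACTB/GAPDH/POLR2A; bidirectional fit versus DMSO.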

[6] = read-out: CFLAR gene, CFLAR (gene 8837); assay: LTEA_HepaRG_CFLAR: Life Technologies and Expression Analysis (LTEA) Assay for CFLAR gene using HepaRG (AID 2283455)
In short: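 HepaRG, 48 h exposure, 8-pt conc-response (100 uM top, half-log), 0.5% DMSO vehicle, duplicates. CFLAR expression by qRT-PCR; ACTB/GAPDH/POLR2A normalization; gain or loss fit vs DMSO baseline.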

[7] = read-out: Forkhead box O1 (FOXO1), FOXO1 (gene 2308); assay: LTEA_HepaRG_FOXO1: Life Technologies and Expression Analysis (LTEA) Assay for Forkhead box O1 (FOXO1) using HepaRG (AID 2283456)
In short: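 Readout is FOXO1 transcript level by multiplexed qRT-PCR against three housekeeping genes, curve-fitted in both directions relative to 0.5% DMSO vehicle. Human HepaRG cultures received chemicals for 48 h, up to 100 uM in half-log steps.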

[8] = read-out: growth arrest and DNA damage 45 (GADD45A), GADD45A (gene 1647); assay: LTEA_HepaRG_GADD45A: Life Technologies and Expression Analysis (LTEA) Assay for growth arrest and DNA damage 45 (GADD45A) using HepaRG (AID 2283458)
In short: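 Human HepaRG liver cells are treated in duplicate for 48 h with chemicals in 0.5% DMSO, highest concentration 100 uM. Expression is read by qRT-PCR and analyzed in both directions against vehicle.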

[9] = read-out: Forkhead box O3 (FOXO3), FOXO3 (gene 2309); assay: LTEA_HepaRG_FOXO3: Life Technologies and Expression Analysis (LTEA) Assay for Forkhead box O3 (FOXO3) using HepaRG (AID 2283459)
In short: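 HepaRG, 48 h post-dose; 8 conc., half-log from 100 uM, 0.5% DMSO, duplicates; serum-free induction medium. Readout: FOXO3 mRNA, TaqMan qRT-PCR, housekeeping-normalized. Bidirectional curve fit vs DMSO baseline.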

[10] = read-out: ABC Transporter (ABCB1), ABCB1 (gene 5243); assay: LTEA_HepaRG_ABCB1: Life Technologies and Expression Analysis (LTEA) Assay for ABC Transporter (ABCB1) using HepaRG (AID 2283460)
In short: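 Expression of ABCB1 was quantified by qRT-PCR against three housekeeping genes after human HepaRG cultures received test chemicals for 48 hours. Concentrations spanned eight half-log steps topping at 100 uM in 0.5% DMSO; gain or loss of signal was fitted relative to vehicle.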

[11] = read-out: growth arrest and DNA damage 45 (GADD45B), GADD45B (gene 4616); assay: LTEA_HepaRG_GADD45B: Life Technologies and Expression Analysis (LTEA) Assay for growth arrest and DNA damage 45 (GADD45B) using HepaRG (AID 2283461)
In short: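 Differentiated human HepaRG cells in serum-free induction medium exposed 48 h in duplicate to eight concentrations, top 100 uM, half-log steps, 0.5% DMSO. GADD45B mRNA by TaqMan qRT-PCR, normalized to ACTB, GAPDH, POLR2A; bidirectional fit versus DMSO.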

[12] = read-out: ABC Transporter (ABCC3), ABCC3 (gene 8714); assay: LTEA_HepaRG_ABCC3: Life Technologies and Expression Analysis (LTEA) Assay for ABC Transporter (ABCC3) using HepaRG (AID 2283462)
In short: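 Differentiated human HepaRG cells exposed 48 h in serum-free induction medium, 0.5% DMSO vehicle, 8-point half-log series to 100 uM in duplicate. ABCC3 mRNA by qRT-PCR, normalised to ACTB, GAPDH, POLR2A; bidirectional fit vs DMSO.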

[13] = read-out: ABC Transporter (ABCB11), ABCB11 (gene 8647); assay: LTEA_HepaRG_ABCB11: Life Technologies and Expression Analysis (LTEA) Assay for ABC Transporter (ABCB11) using HepaRG (AID 2283463)
In short: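 ABCB11 transcript levels are read by Fluidigm TaqMan qRT-PCR after 48 h chemical treatment of human HepaRG cells. Concentrations span 100 uM downward in half-log steps with 0.5% DMSO; gain or loss is fitted against DMSO controls.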

[14] = read-out: ABC Transporter (ABCC2), ABCC2 (gene 1244); assay: LTEA_HepaRG_ABCC2: Life Technologies and Expression Analysis (LTEA) Assay for ABC Transporter (ABCC2) using HepaRG (AID 2283464)
In short: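 Differentiated HepaRG cells in serum-free induction medium exposed 48 h to eight half-log concentrations up to 100 uM, 0.5% DMSO, in duplicate. ABCC2 mRNA measured by qRT-PCR (TaqMan, Fluidigm), normalized to ACTB, GAPDH and POLR2A. Fitted in both directions against DMSO.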

[15] = read-out: Broad substrate specificity ATP-binding cassette transporter ABCG2 (Homo sapiens) (UniProt Q9UNQ0); assay: LTEA_HepaRG_ABCG2: Life Technologies and Expression Analysis (LTEA) Assay for ABC Transporter (ABCG2) using HepaRG (AID 2283465)
In short: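 Read-out is ABCG2 mRNA induction or loss quantified by qRT-PCR after 48 h chemical treatment of human HepaRG cells, normalized to three housekeeping genes. Concentrations reached 100 uM top in half-log steps; fitting was bidirectional against 0.5% DMSO.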

[16] = read-out: ATP-citrate lyase (ACLY), ACLY (gene 47); assay: LTEA_HepaRG_ACLY: Life Technologies and Expression Analysis (LTEA) Assay for ATP-citrate lyase (ACLY) using HepaRG (AID 2283466)
In short: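 HepaRG, 48 h exposure, 8-pt half-log dilutions (top 100 uM), 0.5% DMSO. Readout: ACLY mRNA, TaqMan qRT-PCR, housekeeping-normalized (ACTB/GAPDH/POLR2A). Bidirectional curve fit vs DMSO.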

[17] = read-out: Peroxisomal acyl-coenzyme A oxidase 1 (ACOX1) gene, ACOX1 (gene 51); assay: LTEA_HepaRG_ACOX1: Life Technologies and Expression Analysis (LTEA) Assay for Peroxisomal acyl-coenzyme A oxidase 1 (ACOX1) gene using HepaRG (AID 2283467)
In short: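 Measured by qRT-PCR against three housekeeping genes: ACOX1 transcript change in human HepaRG cells after 48 h dosing. Concentrations ran up to 100 uM in half-log steps. Curves were fitted bidirectionally relative to 0.5% DMSO.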

[18] = read-out: Alkaline Phosphatase, Placental (ALPP) gene, ALPP (gene 250); assay: LTEA_HepaRG_ALPP: Life Technologies and Expression Analysis (LTEA) Assay for Alkaline Phosphatase, Placental (ALPP) gene using HepaRG (AID 2283468)
In short: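 HepaRG cells plated 48 h, then exposed in duplicate for 48 h in serum-free induction medium to 8-point half-log series from 100 uM in 0.5% DMSO. ALPP mRNA by TaqMan qRT-PCR, normalized to ACTB/GAPDH/POLR2A; bidirectional fit versus DMSO.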

[19] = read-out: Bcl-2 (BAD) gene, BAD (gene 572); assay: LTEA_HepaRG_BAD: Life Technologies and Expression Analysis (LTEA) Assay for Bcl-2 (BAD) gene using HepaRG (AID 2283469)
In short: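 BAD transcript change, measured by qRT-PCR against three housekeeping genes and fitted in both directions relative to 0.5% DMSO, after 48 h chemical treatment of human HepaRG liver cells at concentrations up to 100 uM.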

[20] = read-out: Bcl-2 (BAX) gene, BAX (gene 581); assay: LTEA_HepaRG_BAX: Life Technologies and Expression Analysis (LTEA) Assay for Bcl-2 (BAX) gene using HepaRG (AID 2283470)
In short: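 Concentration-response endpoint fitted in both directions relative to 0.5% DMSO vehicle. Human HepaRG cultures receive test chemicals for 48 h at up to 100 uM; BAX mRNA is quantified by qRT-PCR against housekeeping genes.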

Measured: outcome

Sequence of Broad substrate specificity ATP-binding cassette transporter ABCG2 (Homo sapiens) (Q9UNQ0 whole entry, looked up): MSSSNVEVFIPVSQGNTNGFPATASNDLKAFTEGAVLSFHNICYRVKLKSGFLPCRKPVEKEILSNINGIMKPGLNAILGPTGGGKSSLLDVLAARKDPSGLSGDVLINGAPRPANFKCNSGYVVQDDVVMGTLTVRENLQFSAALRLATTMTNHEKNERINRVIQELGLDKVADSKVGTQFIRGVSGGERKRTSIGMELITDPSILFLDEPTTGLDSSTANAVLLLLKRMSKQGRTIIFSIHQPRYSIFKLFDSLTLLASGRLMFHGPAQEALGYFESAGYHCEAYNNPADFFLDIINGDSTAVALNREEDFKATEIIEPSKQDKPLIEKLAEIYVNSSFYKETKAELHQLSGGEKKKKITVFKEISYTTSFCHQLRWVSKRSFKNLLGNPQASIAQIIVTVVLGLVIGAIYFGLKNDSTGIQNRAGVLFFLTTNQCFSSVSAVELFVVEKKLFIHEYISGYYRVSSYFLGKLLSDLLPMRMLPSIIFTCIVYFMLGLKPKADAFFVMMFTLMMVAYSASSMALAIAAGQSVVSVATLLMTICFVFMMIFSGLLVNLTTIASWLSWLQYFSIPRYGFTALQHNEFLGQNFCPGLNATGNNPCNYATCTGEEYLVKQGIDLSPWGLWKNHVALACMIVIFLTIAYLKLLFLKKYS

N#CCCCCC#N
inactive: [1] | [2] | [3] | [4] | [5] | [6] | [7] | [8] | [9] | [10] | [11] | [12] | [13] | [14] | [15] | [16] | [17] | [18] | [19] | [20]

O=C(CCl)c1ccccc1
inactive: [1] | [2] | [3] | [4] | [5] | [6] | [7] | [8] | [9] | [10] | [11] | [12] | [13] | [14] | [15] | [16] | [17] | [18] | [19] | [20]
